Hit rate of the full screen: of about 39,000 compounds, about 1,500 (3.8%) were called active. The entries come from a sample that favours actives as a whole.

The experiment concerns HSkMC (human skeletal muscle cells). Put plainly: cytotoxicity call (relative viability < 0.9). Conditions: 10 µM.
For `C=CCNC(=O)[C@@H]1[C@H]2C(=O)O[C@H](c3ccccc3)[C@H](c3ccccc3)N2[C@H](c2ccc(OCCO)cc2)[C@@]12C(=O)N(C(=O)OCCOC)c1ccc(C#Cc3ccc(OC)cc3)cc12`, the cytotoxicity call is “inactive”.
Next, `C[C@H](CO)N1C[C@H](C)[C@H](CN(C)S(=O)(=O)c2ccc(F)cc2)Oc2ncc(C#CCN(C)C)cc2C1=O`: “inactive”.
The value for `COc1ccc2c3c([nH]c2c1)[C@H](CO)N(CC1CCCC1)C[C@]13CCN(CC1)C(=O)c1ccc(cc1)F` was “active”; that for `Cc1ccc(S(=O)(=O)N(C)C[C@@H]2Oc3ccc(NC(=O)Nc4ccc(C(F)(F)F)cc4)cc3C(=O)N([C@@H](C)CO)C[C@H]2C)cc1` was “inactive”.
Next, `C[C@H](CO)N1C[C@H](C)[C@@H](CN(C)Cc2ccc3c(c2)OCO3)Oc2ccc(NC(=O)Nc3ccc(C(F)(F)F)cc3)cc2C1=O`: “active”.
For `Cn1nnc2c1[C@H](COCC1CC1)CN(C(=O)CS(C)(=O)=O)C2`, the cytotoxicity call was “inactive”.
`COc1ccc(S(=O)(=O)N(C)C[C@H]2OCc3cn(nn3)CCCC(=O)N([C@@H](C)CO)C[C@H]2C)cc1`: the cytotoxicity call is “inactive”.
As to `COc1ccc(S(=O)(=O)Nc2ccc3c(c2)C(=O)N([C@@H](C)CO)C[C@@H](C)[C@@H](CN(C)Cc2ccc(C(=O)O)cc2)OCCCC[C@H](C)O3)cc1`, the cytotoxicity call is “inactive”.
As to `O=C(C[C@@H]1C=C[C@H](NC(=O)c2ccncc2)[C@@H](CO)O1)NCc1ccncn1`, the cytotoxicity call is “inactive”.
On to `Cc1noc(C)c1NC(=O)N(C)C[C@@H]1Oc2ccc(NS(=O)(=O)c3c(C)noc3C)cc2CC(=O)N([C@H](C)CO)C[C@H]1C`, for which the cytotoxicity call was “inactive”.
With `COC(=O)CNC(=O)c1ccccc1`, the cytotoxicity call is “inactive”.
Next, `C[C@H](CO)N1C[C@H](C)[C@H](CN(C)Cc2ccc(Oc3ccccc3)cc2)Oc2c(NC(=O)Nc3cccc4ccccc34)cccc2C1=O`: “inactive”; `C[C@H](CO)N1C[C@H](C)[C@H](CN(C)C(=O)Nc2cccc3ccccc23)OCc2cnnn2CCCC1=O`: “inactive”.
Next, `C[C@H](CO)N1C[C@H](C)[C@@H](CN(C)S(=O)(=O)c2ccccc2)Oc2ccc(NS(=O)(=O)c3ccc(F)cc3)cc2CC1=O`: “inactive”; `CC(C)NC(=O)Nc1ccc2c(c1)C(=O)N([C@H](C)CO)C[C@H](C)[C@@H](CN(C)S(=O)(=O)c1ccc(F)cc1)O2`: “inactive”.
Next, `C[C@H](CO)N1C[C@H](C)[C@@H](CN(C)Cc2ccc(C(F)(F)F)cc2)Oc2ccc(NC(=O)Nc3ccc(C(F)(F)F)cc3)cc2C1=O`: “inactive”; `CC(=O)OC1CCC2(C)C(CC(OC(C)=O)C3(C)C2CCC2(C)C(c4ccoc4)OC(=O)C4OC423)C1(C)C` (stereo not drawn) [3beta-ACETOXYDEOXODIHYDROGEDUNIN ]: “inactive”.
Take `C[C@@H]1CN([C@H](C)CO)C(=O)Cc2cc(NC(=O)CCCCCC(=O)Nc3ccccc3N)ccc2O[C@@H]1CN(C)Cc1ccc(-c2ccccc2)cc1`: the cytotoxicity call is “active”.
On to `COc1ccc(S(=O)(=O)Nc2ccc3c(c2)C(=O)N([C@@H](C)CO)C[C@H](C)[C@@H](CN(C)Cc2ccc(Cl)c(Cl)c2)O3)cc1`, for which the cytotoxicity call was “active”.
As for `C[C@H](CO)N1C[C@H](C)[C@H](CN(C)S(C)(=O)=O)Oc2ccc(NC(=O)Nc3ccccc3)cc2CC1=O`, the cytotoxicity call is “active”.
For the compound `Cc1ccc(OCCn2c(CC(C)(C)C)nc3ccccc32)cc1`, the cytotoxicity call was “inactive”.
Consider `O=C(O)[C@@H]1CCCNC1`, for which the cytotoxicity call is “inactive”.
The value for `C[C@@H]1CN([C@@H](C)CO)C(=O)c2cc(NC(=O)Nc3ccc4c(c3)OCO4)ccc2O[C@@H]1CN(C)Cc1ccc(C(F)(F)F)cc1` was “inactive”; that for `CC(C)(C)[S@@](=O)N1Cc2cc(C(=O)N3CCc4ccccc4C3)nc(-c3cccc(-c4ccncc4)c3)c2[C@H]1CCO` was “inactive”.
For `C[C@H](CO)N1C[C@H](C)[C@@H](CN(C)C(=O)Nc2cccc3ccccc23)OCCCC[C@H](C)Oc2ccc(NC(=O)C3CCCCC3)cc2C1=O`, the cytotoxicity call is “inactive”.
With `CO[C@@H]1CN(C)C(=O)c2ccc(NS(=O)(=O)c3cn(C)cn3)cc2OC[C@H](C)N(CCC(F)(F)F)C[C@H]1C`, the cytotoxicity call was “inactive”.
On to `C[C@@H]1CCCCO[C@@H](CN(C)Cc2ccc(C(F)(F)F)cc2)[C@H](C)CN([C@H](C)CO)C(=O)c2cc(NS(=O)(=O)c3ccc(F)cc3)ccc2O1`, for which the cytotoxicity call is “inactive”.
Next, `C=CCNC(=O)CSc1nc(=O)cc(N)[nH]1`: “inactive”; `C[C@@H]1CN([C@H](C)CO)C(=O)c2cccc(NC(=O)Nc3ccc(F)cc3)c2O[C@@H]1CN(C)Cc1ccc(Cl)c(Cl)c1`: “inactive”; `C[C@H]1CN([C@@H](C)CO)S(=O)(=O)c2ccc(C3=CCCCC3)cc2O[C@H]1CN(C)S(=O)(=O)c1cn(C)cn1`: “inactive”.
The value for `C[C@@H]1CN([C@H](C)CO)C(=O)c2cc(NC(=O)Nc3ccc(C(F)(F)F)cc3)ccc2O[C@@H](C)CCCCO[C@H]1CN(C)C(=O)c1ccccc1` was “active”; that for `C[C@@H]1CN([C@H](C)CO)C(=O)c2ccccc2-c2ccccc2CO[C@@H]1CN(C)C(=O)Nc1cccc(Cl)c1Cl` was “inactive”.
Next, `C[C@H]1CN([C@@H](C)CO)C(=O)c2cc(C#Cc3ccccc3F)cnc2O[C@@H]1CN(C)S(=O)(=O)c1ccccc1F`: “inactive”; `C[C@@H]1CN([C@@H](C)CO)C(=O)Cc2cc(NC(=O)Nc3ccc(F)cc3)ccc2O[C@@H]1CN(C)Cc1ccc(Cl)c(Cl)c1`: “active”; `C[C@H]1CN([C@@H](C)CO)C(=O)Cc2cc(NC(=O)Nc3ccc(C(F)(F)F)cc3)ccc2O[C@@H]1CN(C)Cc1ccc(Oc2ccccc2)cc1`: “active”.
For `C[C@@H]1CCCCO[C@@H](CN(C)S(=O)(=O)c2ccccc2)[C@@H](C)CN([C@@H](C)CO)C(=O)c2cc(NC(=O)C3CCCCC3)ccc2O1`, the cytotoxicity call is “inactive”.
As for `C[C@H]1CN([C@@H](C)CO)C(=O)c2cccc(NC(=O)Nc3ccc(C(F)(F)F)cc3)c2O[C@@H]1CN(C)C(=O)Nc1ccccc1`, the cytotoxicity call is “inactive”.
The value for `C[C@@H]1CCCCO[C@H](CN(C)C(=O)c2ccccc2)[C@H](C)CN([C@@H](C)CO)C(=O)c2cc(NS(=O)(=O)c3ccccc3)ccc2O1` was “inactive”; that for `C[C@@H]1CCCCO[C@@H](CN(C)S(C)(=O)=O)[C@H](C)CN([C@@H](C)CO)C(=O)c2cc(NC(=O)CCCN(C)C)ccc2O1` was “inactive”.
As to `C[C@H](CO)N1C[C@H](C)[C@@H](CN(C)C(=O)Nc2cccc(F)c2)Oc2cc(C#CC3(O)CCCC3)ccc2S1(=O)=O`, the cytotoxicity call was “inactive”.
The value for `Nc1ncnc2c1ncn2[C@@H]1O[C@H](CO)[C@@H](O)[C@@H]1O` was “inactive”; that for `C[C@@H]1CCCCO[C@@H](CN(C)C(=O)C2CCCCC2)[C@@H](C)CN([C@@H](C)CO)C(=O)c2cc(NC(=O)C3CCCCC3)ccc2O1` was “inactive”.
